Reference: PubChem BioAssay (NCATS)
Where “and” joins values, the source holds several entries; their conditions need not be identical. Equal values may be shown once. Records with an inconclusive call do not appear. Calls of active or inactive are those of the source. Unless noted, the call rests on the fitted dose curve; in most records, active means well fitted curve in the direction sought with a large enough effect; inconclusive means small, poorly fitted or top-dose-only effect, or another doubt; inactive means no such curve, though single readings can be large; an effect the other way counts as inactive or inconclusive.

Columns and labels:
[1] = qHTS assay for small molecule disruptors of the mitochondrial membrane potential - 1 hr assay (AID 651754; calls by dose curve; further: on the % scale 0 is the no-effect control and ±100 the full control effect; nearly all actives have a fitted effect of over 35% in size)
Method in brief: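 HepG2 cells, attached overnight, were exposed to compound for 1 hr at 37C, then stained 30 min with a potentiometric dye. Ratio of red aggregate (590nm) to green monomer (535nm) fluorescence reports membrane potential; collapse shifts signal toward green.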

[2] = qHTS assay for small molecule disruptors of the mitochondrial membrane potential - 5 hr assay (AID 651755; calls by dose curve; further: on the % scale 0 is the no-effect control and ±100 the full control effect; nearly all actives have a fitted effect of over 40% in size)
Method in brief: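 HepG2 cells (2,000/well), attached overnight, exposed to compound 5 hr at 37C, then Mito-MPS dye 30 min. Fluorescence read for monomers (490/535 nm) and aggregates (540/590 nm).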

[3] = biological target: Tumor necrosis factor (Homo sapiens) (UniProt P01375); assay: qHTS assay to identify small molecules that stimulate Tumor Necrosis Factor-alpha (TNF-alpha) secretion (AID 651757; active means well fitted curve in the direction sought with a large enough effect in the signal ratio; the % refers to the signal ratio; further: 0% is about no effect)
Chain of Tumor necrosis factor (Homo sapiens) (P01375 whole entry, looked up): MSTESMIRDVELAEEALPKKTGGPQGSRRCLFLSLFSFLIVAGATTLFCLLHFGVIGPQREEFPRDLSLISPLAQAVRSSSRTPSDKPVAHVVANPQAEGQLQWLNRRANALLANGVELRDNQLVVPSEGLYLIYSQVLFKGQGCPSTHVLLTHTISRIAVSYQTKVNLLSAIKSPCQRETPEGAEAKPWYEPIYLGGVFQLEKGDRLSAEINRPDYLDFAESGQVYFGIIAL
Method in brief: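 THP-1 cells (3000/well) exposed to compounds 17 hrs at 37 C. Secreted TNF-alpha detected by HTRF with cryptate- and XL665-labeled anti-TNF-alpha antibodies after 3 hr at room temperature.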

[4] = qHTS assay to identify small molecules that stimulate interleukin-8 (IL-8) secretion (AID 651758; active means well fitted activation curve with a large enough effect in the signal ratio; the % refers to the signal ratio; further: 0% is about no effect)
Method in brief: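 THP-1 cells (2000/well) exposed to compound 16 h at 37 C; secreted IL-8 then detected by HTRF with cryptate- and XL665-labelled anti-IL-8 antibody pair after 1-3 h at room temperature.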

[5] = qHTS assay for environmental chemicals that activate the Aryl hydrocarbon Receptor (AhR) signaling pathway (AID 651777); conditions: 1A2-DRE human hepatoma cells, luciferase, 24 h; activation: hits give high values; further: % of control where 0% means no effect; nearly all actives have a fitted effect of over 15% in size
Method in brief: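 Following a 24 hr incubation with test chemicals at 37 C and 5% CO2, 1A2-DRE human hepatoma cells received One-Glo reagent; after 30 min at room temperature, luciferase output reflected CYP1A2 induction via AhR.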

[6] = biological target: Peroxisome proliferator-activated receptor alpha (Homo sapiens) (UniProt Q07869); assay: qHTS assay for small molecule agonists of the peroxisome proliferator-activated receptor alpha (PPARalpha) signaling pathway (AID 651778); conditions: PathHunter PPARalpha complementation, chemiluminescence, 6 h; hits give high values; further: % of control where 0% means no effect
Chain of Peroxisome proliferator-activated receptor alpha (Homo sapiens) (Q07869 whole entry, looked up, the tested form may be a part): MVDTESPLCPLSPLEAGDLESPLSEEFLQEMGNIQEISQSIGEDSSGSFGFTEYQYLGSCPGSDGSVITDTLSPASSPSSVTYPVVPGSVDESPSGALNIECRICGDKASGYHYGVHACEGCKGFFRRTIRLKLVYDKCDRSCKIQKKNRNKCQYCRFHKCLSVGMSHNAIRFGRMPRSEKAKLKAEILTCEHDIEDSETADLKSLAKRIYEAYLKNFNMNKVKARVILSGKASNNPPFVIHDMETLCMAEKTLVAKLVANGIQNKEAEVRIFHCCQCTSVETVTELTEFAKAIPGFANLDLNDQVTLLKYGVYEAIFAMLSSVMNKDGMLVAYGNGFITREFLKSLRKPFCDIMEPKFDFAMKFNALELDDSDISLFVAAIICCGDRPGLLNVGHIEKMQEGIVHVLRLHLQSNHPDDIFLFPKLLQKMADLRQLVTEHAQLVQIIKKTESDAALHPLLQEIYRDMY
Method in brief: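 Enzyme-fragment complementation assay in which ligand-bound PPARalpha translocates and forms an active enzyme that generates chemiluminescence. Cells were plated overnight, exposed to compound for 6 hr at 37 C, and then given detection reagent for 60 min at room temperature.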

[7] = biological target: Nuclear receptor ROR-gamma (Homo sapiens) (UniProt P51449); assay: qHTS assay for small molecule antagonists of the retinoid-related orphan receptor gamma (ROR-gamma) signaling pathway (AID 651802);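 further: luciferase reporter luminescence driven by ROR response element; series mostly up to about 92 µM; on the % scale 0 is the no-effect control and ±100 the full control effect; nearly all actives have a fitted effect of over 60% in size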
Chain of Nuclear receptor ROR-gamma (Homo sapiens) (P51449 whole entry, looked up): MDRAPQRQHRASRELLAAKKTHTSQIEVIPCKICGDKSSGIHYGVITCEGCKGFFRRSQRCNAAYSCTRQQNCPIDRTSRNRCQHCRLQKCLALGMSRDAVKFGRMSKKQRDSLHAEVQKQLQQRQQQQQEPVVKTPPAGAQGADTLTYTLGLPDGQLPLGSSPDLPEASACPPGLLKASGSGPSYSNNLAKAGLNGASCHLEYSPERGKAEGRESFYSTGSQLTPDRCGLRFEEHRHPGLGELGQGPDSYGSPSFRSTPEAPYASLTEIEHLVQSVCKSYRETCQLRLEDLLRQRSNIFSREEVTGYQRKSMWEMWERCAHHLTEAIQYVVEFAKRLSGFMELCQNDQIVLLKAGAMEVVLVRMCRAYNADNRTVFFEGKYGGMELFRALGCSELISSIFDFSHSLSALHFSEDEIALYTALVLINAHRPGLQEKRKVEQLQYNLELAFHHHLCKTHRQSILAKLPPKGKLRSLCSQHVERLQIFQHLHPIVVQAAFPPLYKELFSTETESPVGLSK
Method in brief: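 CHO cells with TET-inducible ROR-gamma and RORE-luciferase reporter, dosed then doxycycline-induced. After 16 h at 37C, One-Glo luminescence read; decreased signal indicates antagonism.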

[8] = qHTS assay for small molecule agonists of the antioxidant response element (ARE) signaling pathway measured by Nrf2-dependant transcriptional activity (AID 720636; active means well fitted curve in the direction sought with a large enough effect in the repeat runs; an effect the other way counts as inactive or inconclusive;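 further: HepG2 cells with an ARE-driven luciferase reporter; % of control where 0% means no effect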)
Method in brief: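 ONE-Glo luminescence, read 30 min after reagent addition at room temperature, reflected ARE reporter activity in HepG2 cells that had been incubated with compound for 16 hr at 37 C in 1% dialyzed FBS.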

[9] = qHTS assay for small molecule antagonists of the retinoid-related orphan receptor gamma (ROR-gamma) signaling pathway - cell viability counter screen (AID 720652; active means well fitted curve in the direction sought with a large enough effect in the repeat runs; an effect the other way counts as inactive or inconclusive;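 further: series mostly up to about 92 µM; compound exposure lasted 16 hr before ATP read; on the % scale 0 is the no-effect control and ±100 the full control effect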)
Method in brief: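 CHO cells carrying TET-inducible ROR and RORE-luciferase reporter, plated 5 hr, then dosed with compound plus doxycycline. After 16 hr at 37 C, viability read as intracellular ATP by CellTiter-Glo luminescence.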

[10] = qHTS assay for small molecule agonists of the antioxidant response element (ARE) signaling pathway measured by Nrf2-dependant transcriptional activity - cell viability counter screen (AID 720653; active means well fitted curve in the direction sought with a large enough effect in the repeat runs; an effect the other way counts as inactive or inconclusive; further: on the % scale 0 is the no-effect control and ±100 the full control effect); conditions: ARE-bla HepG2 viability, CellTiter-Glo ATP luminescence, 16 h; hits give low values
Method in brief: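 ARE-bla HepG2 cells treated with compounds for 16 h at 37C; this counter screen measures viability as intracellular ATP by CellTiter-Glo luminescence after 30 min at room temperature.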

[11] = qHTS assay for cell viability of the p53RE-bla HCT-116 cell line (AID 743292); further: on the % scale 0 is the no-effect control and ±100 the full control effect; nearly all actives have a fitted effect of over 55% in size
Method in brief: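 After plating at 4,000 cells per well and a 5 h rest at 37 C, HCT-116 cells carrying p53RE-bla received test chemicals in DMSO. Sixteen hours later at 37 C, CellTiter-Glo was added and luminescence recorded following 30 min at room temperature.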

[12] = biological target: Nuclear receptor subfamily 1 group I member 2 (Rattus norvegicus) (UniProt Q9R1A7); assay: qHTS assay for small molecule activators of the rat pregnane X receptor (rPXR) signaling pathway (AID 651751; call rule not given here; further: 0% is about no effect); conditions: rPXR reporter cells, luciferase (One-Glo), 24 h
Chain of Nuclear receptor subfamily 1 group I member 2 (Rattus norvegicus) (Q9R1A7 whole entry, looked up): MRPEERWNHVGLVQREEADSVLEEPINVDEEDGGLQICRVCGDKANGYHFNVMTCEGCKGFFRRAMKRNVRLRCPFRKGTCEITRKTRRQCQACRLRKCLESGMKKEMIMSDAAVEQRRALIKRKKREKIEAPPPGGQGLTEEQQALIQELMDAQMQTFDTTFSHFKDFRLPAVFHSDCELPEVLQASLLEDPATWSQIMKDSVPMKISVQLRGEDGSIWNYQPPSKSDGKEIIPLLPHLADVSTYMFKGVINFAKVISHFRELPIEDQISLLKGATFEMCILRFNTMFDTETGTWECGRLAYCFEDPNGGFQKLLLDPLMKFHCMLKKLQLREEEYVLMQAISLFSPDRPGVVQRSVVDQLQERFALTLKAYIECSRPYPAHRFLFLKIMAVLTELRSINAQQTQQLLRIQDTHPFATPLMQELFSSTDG

[13] = qHTS assay for small molecule activators of the human pregnane X receptor (PXR) signaling pathway (AID 720659; call rule not given here; further: 0% is about no effect)
[14] = qHTS assay for cell viability of HEK293 cells (AID 743288); conditions: ATP luminescence (CellTiter-Glo), 18 h, hits give low values; further: on the % scale 0 is the no-effect control and ±100 the full control effect; nearly all actives have a fitted effect of over 50% in size
Method in brief: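 Parental HEK293 cells, 2,000 per well, preincubated at least 5 h at 37 C, then exposed to compounds in DMSO for 18 h at 37 C. Viability by CellTiter-Glo ATP luminescence after 30 min at room temperature.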

CC(C)=CCC/C(C)=C/C=O
inactive: Potency [1] | Potency [2] | Potency [3] | Potency [4] | activation [5] 1.06% and -1.3% | max response [6] -4.87% and -0.301% | Potency [7] | outcome [8] | Potency [9] | max response [10] -2.99% and -11.3% | Potency [11] | max response [12] -5.36% and -0.0145% | outcome [13]

c1ccc2c(c1)Oc1ccccc1S2
inactive: Potency [1] | Potency [2] | Potency [3] | Potency [4] | max response [6] -0.0488% | Potency [7] | outcome [8] | Potency [9] | max response [10] 6.9% | max response [14] 0.655% | Potency [11] | max response [12] -3.68% | outcome [13]

Cc1cccc(C)c1O
inactive: Potency [1] | Potency [2] | Potency [3] | Potency [4] | activation [5] 0.0984% | max response [6] -7.29% | Potency [7] | outcome [8] | Potency [9] | max response [10] 8.44% | max response [14] 0.15% | Potency [11] | max response [12] 2.68% | outcome [13]

COCCOC(=O)c1ccccc1C(=O)OCCOC
inactive: Potency [1] | Potency [2] | Potency [3] | Potency [4] | activation [5] -0.057% | max response [6] 2.89% | Potency [7] | outcome [8] | max response [10] 9.02% | max response [14] -2.4% | Potency [11] | max response [12] -0.386%

Cc1ccc2ccccc2c1[N+](=O)[O-]
inactive: Potency [1] | Potency [2] | Potency [3] | Potency [4] | activation [5] 1.24% | max response [6] 5.72% | Potency [7] | outcome [8] | max response [10] 14.1% | max response [14] 1.17% | Potency [11] | max response [12] -2.23% | outcome [13]

Cc1cccc(C)c1
inactive: Potency [1] | Potency [2] | Potency [3] | Potency [4] | activation [5] 0.25% | max response [6] 1.06% | outcome [8] | Potency [9] | max response [10] 7.38% | max response [14] 7.2% | Potency [11] | max response [12] -3.48% | outcome [13]

CCOCC(=O)O
inactive: Potency [1] | Potency [2] | Potency [3] | Potency [4] | activation [5] -0.35% | max response [6] -1.55% | Potency [7] | outcome [8] | max response [10] 1.2% | max response [14] -0.256% | Potency [11] | max response [12] 1.81% | outcome [13]

CCCCCCCCC/C=C/CC1CC(=O)OC1=O (stereo unspecified)
inactive: Potency [1] | Potency [2] | Potency [3] | Potency [4] | activation [5] 0.696% | max response [6] 0.153% | outcome [8] | max response [10] -4.85% | max response [14] 0.292% | Potency [11] | max response [12] -1.93% | outcome [13]

CC(=O)Nc1ccccc1C
inactive: Potency [1] | Potency [2] | Potency [3] | Potency [4] | activation [5] -0.35% | max response [6] -1.36% | outcome [8] | Potency [9] | max response [10] -6.99% | max response [14] -9.82% | Potency [11] | max response [12] -0.909% | outcome [13]

CC/C(C)=N/O
inactive: Potency [1] | Potency [2] | Potency [3] | Potency [4] | max response [6] 1.72% | Potency [7] | outcome [8] | Potency [9] | max response [10] -8.91% | max response [14] 6.15% | Potency [11] | max response [12] 5.17% | outcome [13]

CC1(N)CCC(C(C)(C)N)CC1 (stereo unspecified)
inactive: Potency [1] | Potency [2] | Potency [3] | Potency [4] | activation [5] -0.642% | max response [6] 0.74% | Potency [7] | outcome [8] | Potency [9] | max response [10] 1.22% | Potency [11] | max response [12] 1.15% | outcome [13]

C1CCCC1
inactive: Potency [1] | Potency [2] | Potency [3] | Potency [4] | activation [5] 0.0008% | max response [6] 5.92% | Potency [7] | outcome [8] | Potency [9] | max response [10] -4.11% | max response [14] 0.668% | Potency [11] | max response [12] -1.32% | outcome [13]

CCCCC(CC)CO (stereo unspecified)
inactive: Potency [1] | Potency [2] | Potency [3] | Potency [4] | activation [5] -0.248% | max response [6] -2.86% | Potency [7] | outcome [8] | max response [10] 7.9% | max response [14] -2.63% | Potency [11] | max response [12] -2.06% | outcome [13]

COC(=O)CCC(=O)OC
inactive: Potency [1] | Potency [2] | Potency [3] | Potency [4] | max response [6] 7.56% | Potency [7] | outcome [8] | max response [10] -12.8% | max response [14] 2.75% | Potency [11] | max response [12] 1.71% | outcome [13]
